# Measured values reported in the supplement of paper PMC7156485.
# Legend:
# Settings in all cases: concentration: 10 µM; 24 h
# HCC1569 [1] = experiment: cell number relative to DMSO (% of DMSO); higher = more cells (less growth inhibition / toxicity)
# How it was run: (§1)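 Using 384-well plates with 800 cells per well in RPMI plus 10% FBS, HCC1569 and TDF cells were exposed to compounds at 10 µM, in triplicate, for 24 h at 37 °C. Imaging of six fields per well at ×10 followed H1.0 and DAPI staining. The reported quantity, H1.0 nuclear intensity or cell number, is a median of replicates given as percent of the plate control, and HCC1569 values were smoothed for positional effects.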
# TDF [2] = experiment: as above
# How it was run: as §1
# TDF [3] = experiment: H1.0 immunofluorescence intensity relative to DMSO (% of DMSO); higher = stronger H1.0 induction, active = 120 or more
# How it was run: as §1
# HCC1569 [4] = experiment: H1.0 immunofluorescence intensity relative to DMSO (% of DMSO); higher = stronger H1.0 induction, active = 140 or more
# How it was run: as §1
# 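Throughout, for H1.0 immunofluorescence intensity relative to DMSO: TDF is a line of transformed human dermal fibroblasts of mesenchymal origin.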
# 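Throughout, for cell number relative to DMSO: TDF denotes transformed human dermal fibroblasts of mesenchymal origin.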
SMILES,cell number (HCC1569 [1]),cell number (TDF [2]),H1.0 immunofluorescence intensity (TDF [3]),H1.0 immunofluorescence intensity (HCC1569 [4])
NC(=O)Nc1sc(-c2ccc(F)cc2)cc1C(N)=O [IKK-2 Inhibitor IV],80.1,103,95.8 (inactive),186 (active)
O=C([O-])CCCc1ccccc1.[Na+] [Sodium Phenylbutyrate],103,106,96.4 (inactive),97.7 (inactive)
CNCCC(Oc1ccc(C(F)(F)F)cc1)c1ccccc1.Cl (stereo not drawn) [R-(-)-Fluoxetine hydrochloride],92,105,110 (inactive),117 (inactive)
O=C(NOCC(O)CO)c1ccc(F)c(F)c1Nc1ccc(I)cc1F (configuration not stated),105,104,87.3 (inactive),94.6 (inactive)
O=C1NC(=O)c2c1c1c3ccccc3[nH]c1c1[nH]c3cc(Br)ccc3c21 [Cdk4 Inhibitor],74.2,63.5,91.2 (inactive),208 (active)
COc1cc(-c2oc3cc(O)cc(O)c3c(=O)c2O)ccc1O [Isorhamnetine],97.1,97.1,97.1 (inactive),116 (inactive)
CN(C)[C@@H]1CCc2[nH]c3ccc(NC(=O)c4ccc(F)cc4)cc3c2C1.Cl,99.2,90.8,94.9 (inactive),114 (inactive)
CC(CSC(=O)c1ccccc1)C(=O)N1CC(Sc2ccccc2)CC1C(=O)[O-].CC(CSC(=O)c1ccccc1)C(=O)N1CC(Sc2ccccc2)CC1C(=O)[O-].[Ca+2] (configuration not stated),106,119,93.2 (inactive),95.4 (inactive)
Cc1cc(C(=O)Nc2cccc(C(=O)Nc3cccc(C(F)(F)F)c3)c2)on1,100,104,99.6 (inactive),113 (inactive)
CS(=O)(=O)CCNCc1ccc(-c2ccc3ncnc(Nc4ccc(OCc5cccc(F)c5)c(Cl)c4)c3c2)o1 [Lapatinib],59.8,57.6,124 (active),151 (active)
"Cn1c(=O)c2[nH]c(-c3ccccc3)nc2n(C)c1=O [1,3-Dimethyl-8-phenylxanthine]",105,110,88 (inactive),92 (inactive)
COc1ccc(-c2cc(C(O)C3CCCCN3)c3ccccc3n2)cc1.Cl.Cl (configuration not stated),68.2,24.8,169 (active),157 (active)
CC(=O)O.O=C(O)c1ccc2c3c1cccc3c(=O)n1c3ccccc3nc21,99.7,89.6,91.3 (inactive),105 (inactive)
CCCCCC(=O)C=CC=CCCCCCCCC(=O)O [13-Ketooctadecadienoioc acid],99.9,97.6,95.9 (inactive),103 (inactive)
Cc1cc(=O)oc2cc(O)ccc12 [4-Methylumbelliferone],103,103,102 (inactive),94.5 (inactive)
Cc1ccc(Cl)c(Nc2ccccc2C(=O)[O-])c1Cl.[Na+] [Meclofenamic acid sodium],106,106,90.8 (inactive),101 (inactive)
CC(NC(=O)C(C#N)=Cc1ccc(O)c(O)c1)c1ccccc1 (configuration not stated) [Tyrphostin AG 527],91.2,89.2,87.7 (inactive),107 (inactive)
NS(=O)(=O)Cc1noc2ccccc12 [Zonisamide],101,94.5,96 (inactive),90.5 (inactive)
COC(C(=O)C(O)C(C)O)C1Cc2cc3cc(OC4CC(OC5CC(O)C(O)C(C)O5)C(O)C(C)O4)c(C)c(O)c3c(O)c2C(=O)C1OC1CC(OC2CC(OC3CC(C)(O)C(O)C(C)O3)C(O)C(C)O2)C(O)C(C)O1 (configuration not stated) [Plicamycin],60.8,36,103 (inactive),126 (inactive)
CN(C)CCOC(c1ccccc1)c1ccccc1.Cl [Diphenhydramine hydrochloride],100,105,88.7 (inactive),97 (inactive)
Cc1ccc(=O)n(-c2ccccc2)c1 [Pirfenidone],102,103,90.3 (inactive),92.5 (inactive)
NC(=O)c1cccc(N)c1 [3-aminobenzamide],98.6,102,90.5 (inactive),87.7 (inactive)
CCCNC1CCc2nc(N)sc2C1 (configuration not stated) [Pramipexole],101,97.5,94.4 (inactive),107 (inactive)
